Reference: the supplement of paper PMC8728848
The sample as a whole holds a higher share of the strongest signals than the screen did.

B1: C-Reactive Protein (Homo sapiens), P02741 (protein)
chain: MEKLLCFLVLTSLSHAFGQTDMSRKAFVFPKESDTSYVSLKAPLTKPLKAFTVCLHFYTELSSTRGYSIFSYATKRQDNEILIFWSKDIGYSFTVGGSEILFEVPEVTVAPVHICTSWESASGIVEFWVDGKPRVRKSLKKGYTVGAEASIILGQEQDSFGGNFEGSQSLVGDIGNVNMWDFVLSPDEINTIYLGGPFSPNVLNWRALKYEVQGEVFTKPQLWP
B2: Onconase (Rana pipiens), P22069 (protein)
chain: QDWLTFQKKHITNTRDVDCDNIMSTNLFHCKDKNTFIYSRPEPVKAICKGIIASKNVLTTSEFYLSDCNVTSRPCKYKLKKSTNKFCVTCENQAPVHFVGVGSC

How the values were obtained:
Test in all cases: glycan array binding signal (z-score within array); higher = stronger binding
Details in all cases: glycan notation: IUPAC condensed, linker removed
[1] = biological target: Fuc(a1-3)[Gal3S(b1-4)]Glc
In short: (§1)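 Negative Z-scores can be read as non-binding. The Z-score is calculated within each array and then averaged across arrays of one protein sequence at different concentrations or buffers and across linkers. Arrays, 3228 in all, were curated from the Consortium for Functional Glycomics database and kept only where the protein sequence was available.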

[2] = biological target: Fuc(a1-3)[GalNAc(b1-4)]Gal(b1-4)GlcNAc
In short: as §1

Gal(a1-2)Gal = biological target: Gal(a1-2)Gal
In short: as §1

Gal(a1-4)Gal(b1-4)Gal = biological target: Gal(a1-4)Gal(b1-4)Gal
In short: as §1

Gal(b1-3)Gal = biological target: Gal(b1-3)Gal
In short: as §1

[3] = biological target: Gal(b1-3)GalNAc(b1-3)Gal(a1-4)Gal(b1-4)Glc
In short: as §1

[4] = biological target: Gal(b1-3)GlcNAc(b1-3)Gal(b1-3)GlcNAc
In short: as §1

[5] = biological target: Gal(b1-3)[Fuc(a1-4)]GlcNAc(b1-3)Gal(b1-4)GlcNAc
In short: as §1

[6] = biological target: Gal(b1-3)[Fuc(a1-4)]GlcNAc(b1-3)Gal(b1-4)[Fuc(a1-3)]GlcNAc
In short: as §1

[7] = biological target: Gal(b1-4)GalNAc(a1-3)[Fuc(a1-2)]Gal(b1-4)GlcNAc
In short: as §1

[8] = biological target: Gal(b1-4)GalNAc(b1-3)[Fuc(a1-2)]Gal(b1-4)GlcNAc
In short: as §1

Gal(b1-4)Glc6S = biological target: Gal(b1-4)Glc6S
In short: as §1

[9] = biological target: Gal(b1-4)GlcNAc(b1-3)Gal(b1-4)[Fuc(a1-3)]GlcNAc(b1-3)Gal(b1-4)[Fuc(a1-3)]GlcNAc
In short: as §1

Gal3S(b1-3)GalNAc = biological target: Gal3S(b1-3)GalNAc
In short: as §1

Gal3S(b1-4)GlcNAc6S = biological target: Gal3S(b1-4)GlcNAc6S
In short: as §1

Gal4S6S(b1-4)GlcNAc = biological target: Gal4S6S(b1-4)GlcNAc
In short: as §1

GlcA(b1-6)Gal = biological target: GlcA(b1-6)Gal
In short: as §1

[10] = biological target: GlcNAc(b1-3)Gal(b1-3)GalNAc
In short: as §1

[11] = biological target: GlcNAc(b1-4)GlcNAc(b1-4)GlcNAc
In short: as §1

Kdn(a2-3)Gal(b1-3)GlcNAc = biological target: Kdn(a2-3)Gal(b1-3)GlcNAc
In short: as §1

[12] = biological target: Man(a1-2)Man(a1-2)Man(a1-3)[Man(a1-2)Man(a1-3)[Man(a1-2)Man(a1-6)]Man(a1-6)]Man(b1-4)GlcNAc(b1-4)GlcNAc
In short: as §1

[13] = biological target: Neu5Ac(a2-3)Gal(b1-4)GlcNAc(b1-3)Gal(b1-4)GlcNAc
In short: as §1

[14] = biological target: Neu5Ac(a2-3)Gal(b1-4)GlcNAc(b1-6)[Gal(b1-3)]GalNAc
In short: as §1

[15] = biological target: Neu5Ac(a2-3)Gal6S(b1-4)[Fuc(a1-3)]GlcNAc
In short: as §1

[16] = biological target: Neu5Ac(a2-8)Neu5Ac(a2-8)Neu5Ac(a2-8)Neu5Ac(a2-3)[GalNAc(b1-4)]Gal(b1-4)Glc
In short: as §1

[17] = biological target: Fuc(a1-3)[Gal(b1-4)]GlcNAc(b1-4)Gal(b1-4)[Fuc(a1-3)]GlcNAc
In short: as §1

Gal(b1-2)Gal = biological target: Gal(b1-2)Gal
In short: as §1

[18] = biological target: Gal(b1-3)[Fuc(a1-4)]GlcNAc
In short: as §1

Gal3S(b1-4)Glc6S = biological target: Gal3S(b1-4)Glc6S
In short: as §1

Gal6S(b1-4)Glc6S = biological target: Gal6S(b1-4)Glc6S
In short: as §1

Glc(b1-6)Glc = biological target: Glc(b1-6)Glc
In short: as §1

[19] = biological target: GlcNAc(b1-2)Gal(b1-3)GlcNAc
In short: as §1

GlcNAc(b1-3)GalNAc = biological target: GlcNAc(b1-3)GalNAc
In short: as §1

[20] = biological target: Neu5Ac(a2-3)Gal(b1-4)GlcNAc(b1-3)Gal(b1-4)[Fuc(a1-3)]GlcNAc
In short: as §1

[21] = biological target: Neu5Ac(a2-6)Gal(b1-4)GlcNAc
In short: as §1

[22] = biological target: Neu5Ac9Ac(a2-6)Gal(b1-4)GlcNAc
In short: as §1

[23] = biological target: Neu5Gc(a2-3)Gal(b1-3)[Fuc(a1-4)]GlcNAc
In short: as §1

| Binder | glycan array binding signal (z-score) [1] | glycan array binding signal (z-score) [2] | glycan array binding signal (z-score) (Gal(a1-2)Gal) | glycan array binding signal (z-score) (Gal(a1-4)Gal(b1-4)Gal) | glycan array binding signal (z-score) (Gal(b1-3)Gal) | glycan array binding signal (z-score) [3] | glycan array binding signal (z-score) [4] | glycan array binding signal (z-score) [5] | glycan array binding signal (z-score) [6] | glycan array binding signal (z-score) [7] | glycan array binding signal (z-score) [8] | glycan array binding signal (z-score) (Gal(b1-4)Glc6S) | glycan array binding signal (z-score) [9] | glycan array binding signal (z-score) (Gal3S(b1-3)GalNAc) | glycan array binding signal (z-score) (Gal3S(b1-4)GlcNAc6S) | glycan array binding signal (z-score) (Gal4S6S(b1-4)GlcNAc) | glycan array binding signal (z-score) (GlcA(b1-6)Gal) | glycan array binding signal (z-score) [10] | glycan array binding signal (z-score) [11] | glycan array binding signal (z-score) (Kdn(a2-3)Gal(b1-3)GlcNAc) | glycan array binding signal (z-score) [12] | glycan array binding signal (z-score) [13] | glycan array binding signal (z-score) [14] | glycan array binding signal (z-score) [15] | glycan array binding signal (z-score) [16] | glycan array binding signal (z-score) [17] | glycan array binding signal (z-score) (Gal(b1-2)Gal) | glycan array binding signal (z-score) [18] | glycan array binding signal (z-score) (Gal3S(b1-4)Glc6S) | glycan array binding signal (z-score) (Gal6S(b1-4)Glc6S) | glycan array binding signal (z-score) (Glc(b1-6)Glc) | glycan array binding signal (z-score) [19] | glycan array binding signal (z-score) (GlcNAc(b1-3)GalNAc) | glycan array binding signal (z-score) [20] | glycan array binding signal (z-score) [21] | glycan array binding signal (z-score) [22] | glycan array binding signal (z-score) [23] |
| --- | --- | --- | --- | --- | --- | --- | --- | --- | --- | --- | --- | --- | --- | --- | --- | --- | --- | --- | --- | --- | --- | --- | --- | --- | --- | --- | --- | --- | --- | --- | --- | --- | --- | --- | --- | --- | --- |
| B1 | 0.735 | -0.478 | -0.469 | -0.603 | -0.554 | -0.576 | 1.62 | -0.4 | -0.468 | -0.454 | -0.521 | 0.381 | 0.095 | 0.199 | 1.48 | 2.24 | -0.49 | -0.505 | 1.94 | -0.402 | -0.496 | -0.055 | 1.51 | 0.578 | 0.158 |  |  |  |  |  |  |  |  |  |  |  |  |
| B2 |  |  | 3.22 |  |  |  |  |  |  |  |  |  | 2.54 |  |  |  |  |  |  |  |  |  |  |  | 2.71 | 1.21 | 2.63 | -0.553 | -0.281 | 0.598 | 0.027 | -0.449 | -0.84 | -0.671 | 0.51 | -0.006 | 1.6 |
